Legend:
[1] = molecular target: Protein kinase C gamma type (Homo sapiens) (UniProt P05129); conditions: at 1 µM;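 also: each value is an averaged percent inhibition of the enzyme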
[2] = molecular target: T1, Protein kinase C iota type (Homo sapiens) (UniProt P41743); conditions: at 0.1 µM
T1 sequence (whole entry): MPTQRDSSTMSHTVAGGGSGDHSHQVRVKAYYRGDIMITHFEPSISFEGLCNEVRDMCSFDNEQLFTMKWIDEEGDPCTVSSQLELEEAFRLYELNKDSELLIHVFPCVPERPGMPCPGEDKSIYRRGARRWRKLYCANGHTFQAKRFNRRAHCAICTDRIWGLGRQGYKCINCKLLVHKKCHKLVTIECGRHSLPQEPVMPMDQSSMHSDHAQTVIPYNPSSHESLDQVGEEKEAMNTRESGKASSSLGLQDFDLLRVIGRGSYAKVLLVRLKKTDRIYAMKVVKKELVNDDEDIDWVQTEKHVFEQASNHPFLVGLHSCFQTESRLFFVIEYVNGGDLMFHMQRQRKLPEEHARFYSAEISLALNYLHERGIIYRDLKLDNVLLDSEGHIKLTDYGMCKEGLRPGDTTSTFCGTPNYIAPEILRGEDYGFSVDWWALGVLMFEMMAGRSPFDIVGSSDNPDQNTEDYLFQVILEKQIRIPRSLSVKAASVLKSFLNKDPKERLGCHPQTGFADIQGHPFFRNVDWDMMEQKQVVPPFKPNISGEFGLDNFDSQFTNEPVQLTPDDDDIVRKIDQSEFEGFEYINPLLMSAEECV

[3] = molecular target: T1, Protein kinase C iota type (Homo sapiens); conditions: at 1 µM
[4] = molecular target: Protein kinase C theta type (Homo sapiens) (UniProt Q04759); conditions: at 0.1 µM
Protein kinase C theta type (Homo sapiens), sequence (Q04759 whole entry, looked up): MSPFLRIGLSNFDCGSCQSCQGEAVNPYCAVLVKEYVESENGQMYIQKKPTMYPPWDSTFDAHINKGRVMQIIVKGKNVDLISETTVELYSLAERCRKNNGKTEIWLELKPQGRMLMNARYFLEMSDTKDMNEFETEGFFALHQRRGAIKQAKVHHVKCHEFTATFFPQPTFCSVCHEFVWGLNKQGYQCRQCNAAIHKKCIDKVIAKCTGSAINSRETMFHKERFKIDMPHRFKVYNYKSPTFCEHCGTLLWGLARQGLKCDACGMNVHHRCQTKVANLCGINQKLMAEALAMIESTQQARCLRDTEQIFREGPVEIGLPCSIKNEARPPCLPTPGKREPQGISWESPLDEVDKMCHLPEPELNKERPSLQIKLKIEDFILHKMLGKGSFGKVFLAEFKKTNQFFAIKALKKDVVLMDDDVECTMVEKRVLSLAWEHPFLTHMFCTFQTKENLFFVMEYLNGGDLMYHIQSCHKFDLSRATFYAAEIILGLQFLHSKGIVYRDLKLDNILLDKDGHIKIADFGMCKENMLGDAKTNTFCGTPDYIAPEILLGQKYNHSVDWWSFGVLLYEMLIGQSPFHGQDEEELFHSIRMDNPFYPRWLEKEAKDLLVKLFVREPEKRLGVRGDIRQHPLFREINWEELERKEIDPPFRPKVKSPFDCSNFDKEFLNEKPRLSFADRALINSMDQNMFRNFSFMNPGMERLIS

[5] = molecular target: Protein kinase C theta type (Homo sapiens) (UniProt Q04759); conditions: at 1 µM
[6] = molecular target: Protein kinase C beta type (Homo sapiens) (UniProt P05771); conditions: at 0.1 µM
Protein kinase C beta type (Homo sapiens), sequence (P05771 2-671 limits assumed): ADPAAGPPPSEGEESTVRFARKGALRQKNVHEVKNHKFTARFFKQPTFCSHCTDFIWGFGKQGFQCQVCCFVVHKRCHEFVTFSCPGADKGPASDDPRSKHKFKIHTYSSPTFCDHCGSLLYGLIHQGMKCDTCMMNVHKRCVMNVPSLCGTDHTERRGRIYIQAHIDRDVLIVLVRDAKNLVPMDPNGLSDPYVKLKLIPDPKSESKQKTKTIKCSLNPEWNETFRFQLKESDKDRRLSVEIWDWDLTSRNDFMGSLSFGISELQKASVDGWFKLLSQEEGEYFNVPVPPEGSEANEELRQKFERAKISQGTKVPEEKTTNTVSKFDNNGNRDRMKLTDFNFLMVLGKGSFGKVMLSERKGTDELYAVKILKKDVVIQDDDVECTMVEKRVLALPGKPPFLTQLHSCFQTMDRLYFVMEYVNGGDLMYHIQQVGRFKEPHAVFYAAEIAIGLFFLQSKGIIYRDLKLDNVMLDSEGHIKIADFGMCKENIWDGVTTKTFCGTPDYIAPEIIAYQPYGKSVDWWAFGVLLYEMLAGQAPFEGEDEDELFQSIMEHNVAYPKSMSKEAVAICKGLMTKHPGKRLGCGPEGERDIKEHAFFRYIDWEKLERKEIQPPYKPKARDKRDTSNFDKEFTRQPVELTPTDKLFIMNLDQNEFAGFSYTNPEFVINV

[7] = molecular target: Protein kinase C beta type (Homo sapiens) (UniProt P05771); conditions: at 1 µM
[8] = molecular target: T2, Serine/threonine-protein kinase D1 (Homo sapiens) (UniProt Q15139); conditions: at 0.1 µM
T2 sequence (whole entry): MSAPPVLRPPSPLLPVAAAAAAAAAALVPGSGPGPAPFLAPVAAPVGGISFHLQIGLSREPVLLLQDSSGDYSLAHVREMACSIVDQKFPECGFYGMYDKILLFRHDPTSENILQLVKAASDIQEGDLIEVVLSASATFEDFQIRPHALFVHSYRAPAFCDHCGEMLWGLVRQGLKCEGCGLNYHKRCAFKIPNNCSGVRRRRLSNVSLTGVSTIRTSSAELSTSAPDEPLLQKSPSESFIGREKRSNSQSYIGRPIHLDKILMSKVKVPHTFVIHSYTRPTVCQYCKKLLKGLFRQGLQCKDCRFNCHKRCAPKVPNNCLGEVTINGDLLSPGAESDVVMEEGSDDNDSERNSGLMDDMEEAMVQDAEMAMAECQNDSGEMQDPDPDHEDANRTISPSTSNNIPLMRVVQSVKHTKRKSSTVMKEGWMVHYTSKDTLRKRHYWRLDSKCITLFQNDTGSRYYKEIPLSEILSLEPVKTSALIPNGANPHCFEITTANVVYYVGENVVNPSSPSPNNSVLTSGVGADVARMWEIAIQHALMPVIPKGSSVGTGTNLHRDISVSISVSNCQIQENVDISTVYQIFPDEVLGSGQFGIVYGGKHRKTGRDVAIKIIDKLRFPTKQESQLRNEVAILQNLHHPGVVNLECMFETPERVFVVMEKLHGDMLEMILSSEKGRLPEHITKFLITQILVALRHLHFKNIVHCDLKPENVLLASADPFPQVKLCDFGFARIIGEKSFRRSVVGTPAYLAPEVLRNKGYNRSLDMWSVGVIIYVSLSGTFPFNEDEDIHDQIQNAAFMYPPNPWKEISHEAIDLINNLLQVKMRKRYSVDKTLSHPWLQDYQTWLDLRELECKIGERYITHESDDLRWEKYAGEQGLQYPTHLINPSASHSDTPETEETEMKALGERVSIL

[9] = molecular target: T2, Serine/threonine-protein kinase D1 (Homo sapiens); conditions: at 1 µM
[10] = molecular target: T3, Serine/threonine-protein kinase D2 (Homo sapiens) (UniProt Q9BZL6); conditions: at 0.1 µM
T3 sequence (whole entry): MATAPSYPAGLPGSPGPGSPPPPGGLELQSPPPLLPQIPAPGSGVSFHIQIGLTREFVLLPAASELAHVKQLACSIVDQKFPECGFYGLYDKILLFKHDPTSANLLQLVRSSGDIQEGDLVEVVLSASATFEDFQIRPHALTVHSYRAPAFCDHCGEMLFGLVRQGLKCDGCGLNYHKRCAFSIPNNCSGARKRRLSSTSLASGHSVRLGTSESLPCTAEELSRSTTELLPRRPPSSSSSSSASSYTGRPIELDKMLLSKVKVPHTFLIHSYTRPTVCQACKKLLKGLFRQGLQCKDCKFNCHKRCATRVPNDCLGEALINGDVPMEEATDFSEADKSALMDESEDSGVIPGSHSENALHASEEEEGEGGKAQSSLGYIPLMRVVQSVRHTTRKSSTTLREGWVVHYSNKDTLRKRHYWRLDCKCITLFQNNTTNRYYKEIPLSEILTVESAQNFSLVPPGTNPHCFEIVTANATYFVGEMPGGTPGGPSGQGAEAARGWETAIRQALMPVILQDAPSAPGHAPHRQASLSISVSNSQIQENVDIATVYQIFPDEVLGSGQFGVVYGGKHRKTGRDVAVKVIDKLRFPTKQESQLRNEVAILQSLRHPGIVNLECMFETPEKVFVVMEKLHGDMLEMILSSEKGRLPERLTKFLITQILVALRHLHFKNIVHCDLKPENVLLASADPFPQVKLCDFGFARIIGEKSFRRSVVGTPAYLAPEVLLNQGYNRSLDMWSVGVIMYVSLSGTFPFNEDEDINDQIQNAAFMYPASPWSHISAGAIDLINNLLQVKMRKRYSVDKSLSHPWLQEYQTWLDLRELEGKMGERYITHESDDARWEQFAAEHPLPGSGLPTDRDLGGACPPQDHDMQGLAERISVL

[11] = molecular target: T3, Serine/threonine-protein kinase D2 (Homo sapiens); conditions: at 1 µM
[12] = molecular target: T4, Serine/threonine-protein kinase D3 (Homo sapiens) (UniProt O94806); conditions: at 0.1 µM
T4 sequence (whole entry): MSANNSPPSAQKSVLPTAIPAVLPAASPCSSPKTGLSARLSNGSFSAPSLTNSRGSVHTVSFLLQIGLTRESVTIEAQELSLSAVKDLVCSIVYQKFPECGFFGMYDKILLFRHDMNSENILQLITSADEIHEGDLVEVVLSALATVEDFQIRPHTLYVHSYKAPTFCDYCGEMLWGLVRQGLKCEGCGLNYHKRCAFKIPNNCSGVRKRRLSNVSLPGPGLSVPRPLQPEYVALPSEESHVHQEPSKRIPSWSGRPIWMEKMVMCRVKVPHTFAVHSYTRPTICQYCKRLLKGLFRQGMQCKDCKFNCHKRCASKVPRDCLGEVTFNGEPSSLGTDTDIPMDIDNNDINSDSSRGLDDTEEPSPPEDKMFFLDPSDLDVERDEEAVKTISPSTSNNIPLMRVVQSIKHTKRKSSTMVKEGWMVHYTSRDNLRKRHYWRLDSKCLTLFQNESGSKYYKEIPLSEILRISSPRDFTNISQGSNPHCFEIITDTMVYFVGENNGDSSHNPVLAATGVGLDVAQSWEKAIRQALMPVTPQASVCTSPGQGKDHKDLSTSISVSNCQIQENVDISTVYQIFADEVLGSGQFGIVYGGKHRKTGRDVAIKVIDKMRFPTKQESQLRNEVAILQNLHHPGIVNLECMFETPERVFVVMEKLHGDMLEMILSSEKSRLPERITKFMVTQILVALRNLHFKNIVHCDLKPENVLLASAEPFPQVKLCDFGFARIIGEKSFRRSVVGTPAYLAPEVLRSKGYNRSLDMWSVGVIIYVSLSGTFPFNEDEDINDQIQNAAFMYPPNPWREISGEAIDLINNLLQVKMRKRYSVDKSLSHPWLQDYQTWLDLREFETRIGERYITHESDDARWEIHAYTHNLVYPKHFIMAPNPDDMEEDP

[13] = molecular target: T4, Serine/threonine-protein kinase D3 (Homo sapiens); conditions: at 1 µM
[14] = molecular target: T5, cGMP-dependent protein kinase 1 (Homo sapiens) (UniProt Q13976); conditions: at 0.1 µM
T5 sequence (whole entry): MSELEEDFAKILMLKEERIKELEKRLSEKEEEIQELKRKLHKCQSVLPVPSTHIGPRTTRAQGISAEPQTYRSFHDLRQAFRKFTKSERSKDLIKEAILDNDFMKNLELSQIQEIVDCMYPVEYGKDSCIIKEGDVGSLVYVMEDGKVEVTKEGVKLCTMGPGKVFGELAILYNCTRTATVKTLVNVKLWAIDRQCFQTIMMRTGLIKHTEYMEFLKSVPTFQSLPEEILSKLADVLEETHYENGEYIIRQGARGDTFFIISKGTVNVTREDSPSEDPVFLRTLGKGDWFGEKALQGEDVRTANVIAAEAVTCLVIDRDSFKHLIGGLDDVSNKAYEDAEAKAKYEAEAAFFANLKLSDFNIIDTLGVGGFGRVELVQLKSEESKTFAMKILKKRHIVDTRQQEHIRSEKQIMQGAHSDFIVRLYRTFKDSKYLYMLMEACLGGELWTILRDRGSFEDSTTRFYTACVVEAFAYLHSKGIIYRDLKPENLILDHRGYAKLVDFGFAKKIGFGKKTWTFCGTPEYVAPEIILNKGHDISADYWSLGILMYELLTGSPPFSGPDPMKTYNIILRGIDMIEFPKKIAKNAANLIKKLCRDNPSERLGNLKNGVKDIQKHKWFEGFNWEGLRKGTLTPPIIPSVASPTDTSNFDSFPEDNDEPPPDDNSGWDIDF

[15] = molecular target: T5, cGMP-dependent protein kinase 1 (Homo sapiens); conditions: at 1 µM
[16] = molecular target: T6, cGMP-dependent protein kinase 2 (Homo sapiens) (UniProt Q13237); conditions: at 0.1 µM
T6 sequence (whole entry): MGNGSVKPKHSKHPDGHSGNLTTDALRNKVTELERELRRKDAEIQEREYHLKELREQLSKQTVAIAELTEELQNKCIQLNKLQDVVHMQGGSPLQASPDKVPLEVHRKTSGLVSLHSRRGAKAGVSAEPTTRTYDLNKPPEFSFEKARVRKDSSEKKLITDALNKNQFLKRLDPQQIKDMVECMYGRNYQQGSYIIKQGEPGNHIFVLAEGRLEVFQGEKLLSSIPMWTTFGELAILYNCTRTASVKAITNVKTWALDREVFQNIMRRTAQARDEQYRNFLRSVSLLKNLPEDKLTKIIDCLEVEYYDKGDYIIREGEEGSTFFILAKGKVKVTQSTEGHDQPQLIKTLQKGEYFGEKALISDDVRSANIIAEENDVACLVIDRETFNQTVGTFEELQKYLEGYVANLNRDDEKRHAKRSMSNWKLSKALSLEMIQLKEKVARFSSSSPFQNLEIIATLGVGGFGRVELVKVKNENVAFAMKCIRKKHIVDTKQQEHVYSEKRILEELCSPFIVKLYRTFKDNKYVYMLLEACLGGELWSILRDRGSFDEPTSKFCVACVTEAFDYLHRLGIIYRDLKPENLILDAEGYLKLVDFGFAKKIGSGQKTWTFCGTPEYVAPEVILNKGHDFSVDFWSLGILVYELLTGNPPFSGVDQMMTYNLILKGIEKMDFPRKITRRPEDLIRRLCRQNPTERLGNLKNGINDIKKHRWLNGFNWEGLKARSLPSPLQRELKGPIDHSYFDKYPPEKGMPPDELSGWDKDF

[17] = molecular target: T6, cGMP-dependent protein kinase 2 (Homo sapiens); conditions: at 1 µM
[18] = molecular target: T7, cAMP-dependent protein kinase catalytic subunit PRKX (Homo sapiens) (UniProt P51817); conditions: at 0.1 µM
T7 sequence (whole entry): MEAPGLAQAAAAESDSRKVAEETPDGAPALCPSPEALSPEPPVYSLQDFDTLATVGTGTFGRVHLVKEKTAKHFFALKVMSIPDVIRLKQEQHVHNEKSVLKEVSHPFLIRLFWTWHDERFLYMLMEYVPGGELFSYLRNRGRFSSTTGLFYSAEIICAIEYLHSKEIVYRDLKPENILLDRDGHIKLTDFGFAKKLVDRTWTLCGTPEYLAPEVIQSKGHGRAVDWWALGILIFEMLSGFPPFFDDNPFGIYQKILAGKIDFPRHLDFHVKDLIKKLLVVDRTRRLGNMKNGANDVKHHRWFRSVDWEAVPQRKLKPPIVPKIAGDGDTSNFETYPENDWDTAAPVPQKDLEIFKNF

[19] = molecular target: T7, cAMP-dependent protein kinase catalytic subunit PRKX (Homo sapiens); conditions: at 1 µM
[20] = molecular target: Rho-associated protein kinase 1 (Homo sapiens) (UniProt Q13464); conditions: at 0.1 µM;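 also: values are mean percent inhibition of ROCK1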
Rho-associated protein kinase 1 (Homo sapiens), sequence (Q13464 2-1354 limits assumed): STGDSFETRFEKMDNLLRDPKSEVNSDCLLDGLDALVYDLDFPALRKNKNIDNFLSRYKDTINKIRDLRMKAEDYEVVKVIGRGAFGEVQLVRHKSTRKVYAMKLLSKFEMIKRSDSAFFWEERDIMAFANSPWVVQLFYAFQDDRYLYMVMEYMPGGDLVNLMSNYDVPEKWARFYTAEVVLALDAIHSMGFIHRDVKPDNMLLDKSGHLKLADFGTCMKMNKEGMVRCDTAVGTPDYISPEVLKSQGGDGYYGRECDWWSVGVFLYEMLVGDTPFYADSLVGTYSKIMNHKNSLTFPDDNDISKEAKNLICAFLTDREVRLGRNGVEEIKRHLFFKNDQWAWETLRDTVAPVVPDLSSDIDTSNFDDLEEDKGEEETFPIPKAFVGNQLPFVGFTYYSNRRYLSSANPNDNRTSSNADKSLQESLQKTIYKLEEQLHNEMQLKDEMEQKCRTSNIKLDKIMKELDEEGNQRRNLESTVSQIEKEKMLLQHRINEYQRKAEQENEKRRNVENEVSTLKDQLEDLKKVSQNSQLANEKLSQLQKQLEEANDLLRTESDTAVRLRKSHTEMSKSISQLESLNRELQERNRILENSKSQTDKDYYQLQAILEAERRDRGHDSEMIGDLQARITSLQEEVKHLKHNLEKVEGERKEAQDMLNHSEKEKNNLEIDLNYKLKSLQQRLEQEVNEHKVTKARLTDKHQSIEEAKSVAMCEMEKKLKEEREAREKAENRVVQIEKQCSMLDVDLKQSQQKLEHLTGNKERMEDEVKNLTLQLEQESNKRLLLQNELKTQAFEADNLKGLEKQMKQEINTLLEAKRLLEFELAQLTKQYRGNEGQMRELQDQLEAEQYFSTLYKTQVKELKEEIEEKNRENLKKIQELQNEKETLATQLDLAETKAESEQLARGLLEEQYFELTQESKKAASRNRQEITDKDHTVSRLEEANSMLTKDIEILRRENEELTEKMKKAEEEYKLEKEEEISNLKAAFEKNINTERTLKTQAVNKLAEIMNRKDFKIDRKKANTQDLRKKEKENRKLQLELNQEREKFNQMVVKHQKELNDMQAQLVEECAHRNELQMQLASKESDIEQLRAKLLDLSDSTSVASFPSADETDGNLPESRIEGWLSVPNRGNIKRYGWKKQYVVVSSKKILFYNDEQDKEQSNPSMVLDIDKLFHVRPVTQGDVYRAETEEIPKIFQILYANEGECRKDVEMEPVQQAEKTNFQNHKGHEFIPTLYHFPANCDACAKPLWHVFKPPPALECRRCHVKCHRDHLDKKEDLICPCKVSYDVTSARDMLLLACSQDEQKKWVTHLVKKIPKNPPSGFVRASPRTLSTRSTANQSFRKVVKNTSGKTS

| SMILES | inhibition [1] [%] | inhibition [2] [%] | inhibition [3] [%] | inhibition [4] [%] | inhibition [5] [%] | inhibition [6] [%] | inhibition [7] [%] | inhibition [8] [%] | inhibition [9] [%] | inhibition [10] [%] | inhibition [11] [%] | inhibition [12] [%] | inhibition [13] [%] | inhibition [14] [%] | inhibition [15] [%] | inhibition [16] [%] | inhibition [17] [%] | inhibition [18] [%] | inhibition [19] [%] | inhibition [20] [%] |
| --- | --- | --- | --- | --- | --- | --- | --- | --- | --- | --- | --- | --- | --- | --- | --- | --- | --- | --- | --- | --- |
| NC(=O)c1cccc(Nc2nccc(Nc3cccc(F)c3)n2)c1 | 4.93 | -0.38 | -1.03 | 0.79 | 0.72 | 2.1 | 4.84 | 1.93 | 4.25 | 0.71 | 0.2 | 0.7 | 1.01 | 0.12 | -0.32 | 0.77 | 0.47 | 1.19 | 0.35 | 0.28 |
| N#Cc1cccc(Nc2nccc(-c3cnn4ncccc34)n2)c1 | 31.2 | 0.78 | 1.84 | 3.95 | 14.2 | 6.33 | 30.2 | 7.68 | 49.5 | 7.36 | 46.8 | 10.5 | 54.9 | 10.8 | 50.2 | 4.14 | 25.9 | 1.47 | 2.66 | 1.39 |
| CN(C)C(=O)O[C@@H]1CN[C@@H](C#Cc2cc3ncnc(Nc4ccc(OCc5cccc(F)c5)c(Cl)c4)c3s2)C1 | -0.54 | -1.15 | 0 | -0.8 | -1.63 | 0.88 | 0.87 | 0.32 | 3.71 | 0.79 | 5.06 | 1.06 | 4.35 | -0.86 | 1.64 | 0.46 | 2.7 | -0.77 | -1.92 | -0.58 |
